Here are results for 14 compounds from PubChem BioAssay (EPA / NIEHS).

“And” between values parts separate entries of the source, which are not always exact repeats. Equal entries are not always repeated. Results filed as inconclusive are left out. A structure can be active in one record and inactive in another. The source made the active and inactive calls. The calls were made as follows: active = hit-call score of the fitted dose curve at least 0.9, where 1 is the maximum; inconclusive = response in the unintended direction; inactive = score below 0.9.

One may read the AC50 as the concentration at which the activity in the assay is half-maximal.

The target of assay [1] is human Esterase Plasma (ES), BCHE (gene 590) (UniProt P06276). Kind of assay: NVS_ENZ_hES: NovaScreen (NVS) Enzymatic Assay for human Esterase Plasma (ES) (AID 2283157). In outline:
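Chemicals were added to plasma-extracted human enzyme in a cell-free format, and activity was read colorimetrically after 0.25 hour. Activity loss was referenced to DMSO; concentration-response top dose was 50 uM.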

Assay [2] deals with human Caspase 8 (CASP8), CASP8 (gene 841) (UniProt Q14790). Kind of assay: NVS_ENZ_hCASP8: NovaScreen (NVS) Enzymatic Assay for human Caspase 8 (CASP8) (AID 2283146). In outline: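 E. coli-expressed enzyme was used in a cell-free fluorogenic substrate assay read 1 h after dosing. Loss of signal was scored relative to DMSO, and the primary screen was run in duplicate at 25 uM.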
Sequence of human Caspase 8 (CASP8), CASP8 (gene 841) (Q14790 whole entry, looked up): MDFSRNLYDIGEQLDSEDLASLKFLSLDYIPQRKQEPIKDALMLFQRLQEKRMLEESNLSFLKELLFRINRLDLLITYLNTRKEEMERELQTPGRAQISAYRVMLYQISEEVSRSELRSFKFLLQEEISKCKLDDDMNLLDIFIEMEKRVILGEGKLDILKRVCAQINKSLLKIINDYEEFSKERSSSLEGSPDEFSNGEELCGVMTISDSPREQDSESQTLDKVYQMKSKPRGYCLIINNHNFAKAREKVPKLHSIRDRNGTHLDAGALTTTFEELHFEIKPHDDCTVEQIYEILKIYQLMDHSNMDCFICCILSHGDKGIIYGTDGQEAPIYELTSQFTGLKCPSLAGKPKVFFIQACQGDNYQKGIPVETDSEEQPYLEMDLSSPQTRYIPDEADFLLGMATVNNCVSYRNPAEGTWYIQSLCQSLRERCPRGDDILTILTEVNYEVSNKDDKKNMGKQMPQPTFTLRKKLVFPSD

The target in assay [3] is human Colony Stimulating Factor 1 Receptor (CSF1R), CSF1R (gene 1436) (UniProt P07333). Kind of assay: NVS_ENZ_hCSF1R: NovaScreen (NVS) Enzymatic Assay for human Colony Stimulating Factor 1 Receptor (CSF1R) (AID 2283150). In outline: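 Cell-free recombinant human CSF1R kinase with fluorescent substrate, product separated by electrophoretic mobility shift; read 1 h after dosing. Primary screen at 25 uM in duplicate, actives then in concentration-response up to 50 uM, relative to DMSO.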
Sequence of human Colony Stimulating Factor 1 Receptor (CSF1R), CSF1R (gene 1436) (P07333 whole entry, looked up): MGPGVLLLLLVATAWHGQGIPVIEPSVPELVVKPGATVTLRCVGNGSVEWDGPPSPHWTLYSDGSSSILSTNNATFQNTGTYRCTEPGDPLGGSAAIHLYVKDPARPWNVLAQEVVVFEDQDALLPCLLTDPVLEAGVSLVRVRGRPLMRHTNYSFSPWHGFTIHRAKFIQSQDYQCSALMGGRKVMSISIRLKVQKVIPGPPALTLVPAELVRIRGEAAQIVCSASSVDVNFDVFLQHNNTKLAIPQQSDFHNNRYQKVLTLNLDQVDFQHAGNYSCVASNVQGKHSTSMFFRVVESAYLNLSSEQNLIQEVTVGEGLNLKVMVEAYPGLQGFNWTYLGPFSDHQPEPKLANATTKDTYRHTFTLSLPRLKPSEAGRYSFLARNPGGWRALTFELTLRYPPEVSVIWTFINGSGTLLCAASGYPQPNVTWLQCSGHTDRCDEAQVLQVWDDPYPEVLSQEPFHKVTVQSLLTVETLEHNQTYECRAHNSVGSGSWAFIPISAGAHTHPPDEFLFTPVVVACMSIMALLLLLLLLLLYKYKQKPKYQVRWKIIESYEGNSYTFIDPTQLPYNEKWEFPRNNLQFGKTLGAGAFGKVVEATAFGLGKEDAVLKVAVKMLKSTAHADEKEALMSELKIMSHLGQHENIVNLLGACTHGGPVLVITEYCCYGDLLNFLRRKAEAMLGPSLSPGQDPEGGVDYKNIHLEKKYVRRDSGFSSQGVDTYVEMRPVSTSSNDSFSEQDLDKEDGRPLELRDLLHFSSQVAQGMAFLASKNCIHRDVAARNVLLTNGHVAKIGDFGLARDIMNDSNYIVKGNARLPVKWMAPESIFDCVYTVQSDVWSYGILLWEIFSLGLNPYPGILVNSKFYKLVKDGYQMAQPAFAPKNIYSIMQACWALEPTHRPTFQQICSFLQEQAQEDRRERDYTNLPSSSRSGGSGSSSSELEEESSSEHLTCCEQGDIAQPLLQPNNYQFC

For assay [4], the target named is human Elastase, ELANE (gene 1991) (UniProt P08246). Kind of assay: NVS_ENZ_hElastase: NovaScreen (NVS) Enzymatic Assay for human Elastase (AID 2283153). The essentials:
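Cell-free elastase from human neutrophils, 1.5 h after dosing, activity read by absorbance. Primary screen in duplicate at 25 uM; hits (e.g., 30% inhibition) rerun in singleton concentration-response up to 50 uM, fitted versus DMSO.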

Assay [5] addresses human Ephrin type-A Receptor 2 (EphA2), EPHA2 (gene 1969) (UniProt P29317). Nature of the assay: NVS_ENZ_hEphA2: NovaScreen (NVS) Enzymatic Assay for human Ephrin type-A Receptor 2 (EphA2) (AID 2283155). In outline: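 Cell-free recombinant EphA2 kinase with specific substrate, 1 h, fluorescence with electrophoretic mobility-shift separation of substrate and product. Primary screen at 25 uM in duplicate; hits retested in singleton concentration-response up to 50 uM, referenced to DMSO.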

Assay [6] has as its target human Ephrin type-B Receptor 2 (EphB2), EPHB2 (gene 2048) (UniProt P29323). Nature of the assay: NVS_ENZ_hEphB2: NovaScreen (NVS) Enzymatic Assay for human Ephrin type-B Receptor 2 (EphB2) (AID 2283156). In outline: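 Recombinant kinase with fluorescent substrate, product separated by electrophoretic mobility shift, read 1 h after dosing. Duplicate 25 uM screen, then singleton concentration-response to 50 uM max; loss of signal versus DMSO.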

For assay [7], the target named is human Casein Kinase 2- alpha 2 beta 2 (CK2a2b2), CSNK2A1 (gene 1457) (UniProt P68400). Nature of the assay: NVS_ENZ_hCK2a2b2: NovaScreen (NVS) Enzymatic Assay for human Casein Kinase 2- alpha 2 beta 2 (CK2a2b2) (AID 2283147). In outline: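 Cell-free recombinant CK2 α2β2 holoenzyme with a fluorescent peptide substrate; product separated by electrophoretic mobility shift and read 1 h after dosing. Single-point screen at 25 uM in duplicate; actives were followed with concentration-response up to 50 uM versus DMSO.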

Assay [8] has as its target human Dual Specificity Protein Phosphatase 3 (DUSP3), DUSP3 (gene 1845) (UniProt P51452). Kind of assay: NVS_ENZ_hDUSP3: NovaScreen (NVS) Enzymatic Assay for human Dual Specificity Protein Phosphatase 3 (DUSP3) (AID 2283152). The essentials: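 Cell-free assay with recombinant human DUSP3 and fluorogenic substrate, read by fluorescence intensity. Primary screen ran duplicate at 25 uM; actives followed up in concentration series; loss of signal versus DMSO scored.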

The target of assay [9] is human Ephrin type-B Receptor 1 (EphB1), EPHB1 (gene 2047) (UniProt P54762). Nature of the assay: NVS_ENZ_hEphB1: NovaScreen (NVS) Enzymatic Assay for human Ephrin type-B Receptor 1 (EphB1) (AID 2283154). In outline:
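Cell-free kinase assay with recombinant enzyme, fluorescent substrate and electrophoretic mobility-shift separation of substrate and product; read 1 h after dosing. Single-concentration duplicate screen at 25 uM; loss of signal versus DMSO baseline.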

In assay [10] the target is human Fibroblast Growth Factor Receptor 1 (FGFR1), FGFR1 (gene 2260) (UniProt P11362). Kind of assay: NVS_ENZ_hFGFR1: NovaScreen (NVS) Enzymatic Assay for human Fibroblast Growth Factor Receptor 1 (FGFR1) (AID 2283159).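 As to AC50: hits lower the signal so potencies describe inhibitors of the kinase.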 The essentials:
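Cell-free recombinant kinase with fluorescent substrate, product separated by electrophoretic mobility shift; read 1 hour after dosing, loss of signal relative to DMSO. Initial screen in duplicate at 25 uM, actives followed in concentration series.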

Assay [11] addresses human Casein Kinase 1-delta (CK1D), CSNK1D (gene 1453) (UniProt P48730). Nature of the assay: NVS_ENZ_hCK1D: NovaScreen (NVS) Enzymatic Assay for human Casein Kinase 1-delta (CK1D) (AID 2283148). In outline:
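Recombinant human CK1-delta, cell-free; fluorescent substrate with electrophoretic mobility-shift separation of product, read 1 h after dosing. Single 25 uM duplicate screen, then concentration-response up to 50 uM; loss of signal vs DMSO.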

The target of assay [12] is Glycogen synthase kinase-3 beta (Homo sapiens) (UniProt P49841). Nature of the assay: NVS_ENZ_hGSK3b: NovaScreen (NVS) Enzymatic Assay for human Glycogen Synthase Kinase-3 beta (GSK3b) (AID 2283165). In outline: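 Recombinant enzyme with specific fluorescent substrate, 1 h, product separated by electrophoretic mobility shift. Primary duplicate screen at 25 uM; actives (e.g. 30% inhibition) followed in singleton concentration-response to 50 uM. Signal loss fitted versus DMSO.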
Sequence of Glycogen synthase kinase-3 beta (Homo sapiens) (P49841 whole entry, looked up): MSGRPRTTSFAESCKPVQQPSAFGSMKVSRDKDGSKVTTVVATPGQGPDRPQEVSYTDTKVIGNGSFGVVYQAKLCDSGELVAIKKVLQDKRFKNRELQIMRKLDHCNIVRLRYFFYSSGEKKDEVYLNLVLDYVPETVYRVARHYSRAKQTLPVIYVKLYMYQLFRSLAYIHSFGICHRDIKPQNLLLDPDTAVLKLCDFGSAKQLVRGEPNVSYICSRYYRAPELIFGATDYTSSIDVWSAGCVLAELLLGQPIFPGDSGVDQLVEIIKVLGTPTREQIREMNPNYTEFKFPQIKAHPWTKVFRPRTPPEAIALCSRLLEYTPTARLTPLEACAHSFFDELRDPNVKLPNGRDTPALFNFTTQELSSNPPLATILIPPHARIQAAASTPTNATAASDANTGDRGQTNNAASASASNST

Assay [13] deals with human Epidermal Growth Factor Receptor (EGFR), EGFR (gene 1956) (UniProt P00533). Nature of the assay: NVS_ENZ_hEGFR: NovaScreen (NVS) Enzymatic Assay for human Epidermal Growth Factor Receptor (EGFR) (AID 2283151). The essentials: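 Cell-free kinase assay, fluorescence plus electrophoretic mobility shift separating substrate and product, read 1 hour after dosing; loss of signal vs DMSO. Duplicate screen at 25 uM, then concentration-response to 50 uM.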

Assay [14] addresses human FYN Proto-Oncogene, Src family Tyrosine Kinase (Fyn), FYN (gene 2534) (UniProt P06241). Kind of assay: NVS_ENZ_hFyn: NovaScreen (NVS) Enzymatic Assay for human FYN Proto-Oncogene, Src family Tyrosine Kinase (Fyn) (AID 2283161). The essentials: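 Recombinant enzyme with fluorescent substrate, product separated by electrophoretic mobility shift; read 1 h after dosing. Duplicate 25 uM single-point screen, actives retested in concentration series; loss of signal vs DMSO.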

The target in assay [15] is Histone deacetylase 3 (Homo sapiens) (UniProt O15379). Nature of the assay: NVS_ENZ_hHDAC3: NovaScreen (NVS) Enzymatic Assay for human Histone Deacetylase 3 (HDAC3) (AID 2283163). The essentials:
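Recombinant human HDAC3 with fluorescent substrate, 1 h after dosing; product separated from substrate by electrophoretic mobility shift and read by fluorescence. Primary screen at 25 uM in duplicate; actives (e.g. ≥30% inhibition) retested in concentration-response up to 50 uM.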

For assay [16], the target named is human IkappaB Kinase alpha (IKKa), CHUK (gene 1147) (UniProt O15111). Kind of assay: NVS_ENZ_hIKKa: NovaScreen (NVS) Enzymatic Assay for human IkappaB Kinase alpha (IKKa) (AID 2283167). The essentials:
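Cell-free recombinant human IKKa with fluorescent substrate, product separated by electrophoretic mobility shift; read 1 hour after dosing. Primary screen duplicate at 25 uM, actives then concentration-response up to 50 uM; loss of signal relative to DMSO.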

In assay [17] the target is human Insulin Receptor (InsR), INSR (gene 3643) (UniProt P06213). Nature of the assay: NVS_ENZ_hInsR: NovaScreen (NVS) Enzymatic Assay for human Insulin Receptor (InsR) (AID 2283168). The essentials:
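Fluorescent substrate phosphorylation by recombinant kinase, product resolved by electrophoretic mobility shift, read 1 h after dosing. Screened in duplicate at 25 uM; hits (e.g., 30% inhibition) run in concentration-response to 50 uM; DMSO as baseline.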

Sequence of human Dual Specificity Protein Phosphatase 3 (DUSP3), DUSP3 (gene 1845) (P51452 whole entry, looked up): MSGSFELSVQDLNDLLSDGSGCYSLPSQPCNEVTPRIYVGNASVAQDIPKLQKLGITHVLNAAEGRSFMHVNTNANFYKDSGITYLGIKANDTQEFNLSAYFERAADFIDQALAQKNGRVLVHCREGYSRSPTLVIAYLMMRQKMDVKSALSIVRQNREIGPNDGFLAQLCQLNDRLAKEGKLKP
Sequence of human Esterase Plasma (ES), BCHE (gene 590) (P06276 whole entry, looked up): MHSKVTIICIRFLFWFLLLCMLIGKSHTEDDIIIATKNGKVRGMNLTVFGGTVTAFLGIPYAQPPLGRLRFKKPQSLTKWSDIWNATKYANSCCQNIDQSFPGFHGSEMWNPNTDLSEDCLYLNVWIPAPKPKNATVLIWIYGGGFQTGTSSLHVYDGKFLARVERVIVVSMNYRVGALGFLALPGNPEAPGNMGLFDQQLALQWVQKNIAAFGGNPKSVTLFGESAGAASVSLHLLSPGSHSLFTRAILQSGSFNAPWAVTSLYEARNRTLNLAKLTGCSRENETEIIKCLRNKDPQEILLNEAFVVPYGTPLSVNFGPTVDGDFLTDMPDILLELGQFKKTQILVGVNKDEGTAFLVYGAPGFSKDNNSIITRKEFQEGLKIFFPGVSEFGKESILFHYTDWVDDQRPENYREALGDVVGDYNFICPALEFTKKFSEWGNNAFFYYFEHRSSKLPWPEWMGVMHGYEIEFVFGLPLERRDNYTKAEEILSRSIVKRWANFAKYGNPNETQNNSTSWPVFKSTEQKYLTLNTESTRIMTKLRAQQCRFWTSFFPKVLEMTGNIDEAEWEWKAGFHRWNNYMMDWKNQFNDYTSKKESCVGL
Sequence of human Elastase, ELANE (gene 1991) (P08246 whole entry, looked up): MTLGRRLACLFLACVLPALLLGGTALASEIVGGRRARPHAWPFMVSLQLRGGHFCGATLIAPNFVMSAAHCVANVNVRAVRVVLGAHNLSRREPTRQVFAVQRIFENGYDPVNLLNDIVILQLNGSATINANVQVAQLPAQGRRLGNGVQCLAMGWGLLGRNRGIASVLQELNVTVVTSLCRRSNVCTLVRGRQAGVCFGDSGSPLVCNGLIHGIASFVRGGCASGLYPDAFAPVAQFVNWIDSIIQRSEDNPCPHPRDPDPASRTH
Sequence of human Ephrin type-A Receptor 2 (EphA2), EPHA2 (gene 1969) (P29317 whole entry, looked up): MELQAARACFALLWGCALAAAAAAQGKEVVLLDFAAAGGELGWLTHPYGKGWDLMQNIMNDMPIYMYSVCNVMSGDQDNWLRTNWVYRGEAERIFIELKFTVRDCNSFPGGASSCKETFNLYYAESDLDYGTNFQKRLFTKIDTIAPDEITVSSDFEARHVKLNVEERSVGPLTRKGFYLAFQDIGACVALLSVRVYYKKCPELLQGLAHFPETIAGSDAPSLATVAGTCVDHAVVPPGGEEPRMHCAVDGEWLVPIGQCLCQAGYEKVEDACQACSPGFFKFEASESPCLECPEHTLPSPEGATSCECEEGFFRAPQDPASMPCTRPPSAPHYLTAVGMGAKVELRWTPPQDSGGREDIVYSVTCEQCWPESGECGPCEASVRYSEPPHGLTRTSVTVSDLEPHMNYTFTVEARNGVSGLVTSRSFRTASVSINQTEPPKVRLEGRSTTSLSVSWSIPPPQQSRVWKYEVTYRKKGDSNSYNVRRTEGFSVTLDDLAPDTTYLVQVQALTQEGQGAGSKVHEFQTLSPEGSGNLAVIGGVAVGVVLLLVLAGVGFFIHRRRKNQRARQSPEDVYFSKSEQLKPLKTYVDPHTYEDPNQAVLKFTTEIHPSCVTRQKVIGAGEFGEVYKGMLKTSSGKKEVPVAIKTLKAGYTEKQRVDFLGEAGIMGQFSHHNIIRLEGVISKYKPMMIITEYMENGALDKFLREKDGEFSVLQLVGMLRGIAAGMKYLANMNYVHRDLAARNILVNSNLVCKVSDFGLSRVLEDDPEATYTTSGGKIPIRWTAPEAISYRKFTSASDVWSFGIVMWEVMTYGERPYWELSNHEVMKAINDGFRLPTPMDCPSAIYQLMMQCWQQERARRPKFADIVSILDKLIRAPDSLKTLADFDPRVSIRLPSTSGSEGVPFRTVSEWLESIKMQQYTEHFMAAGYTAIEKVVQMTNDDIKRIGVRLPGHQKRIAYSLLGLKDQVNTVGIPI
Sequence of human Fibroblast Growth Factor Receptor 1 (FGFR1), FGFR1 (gene 2260) (P11362 whole entry, looked up): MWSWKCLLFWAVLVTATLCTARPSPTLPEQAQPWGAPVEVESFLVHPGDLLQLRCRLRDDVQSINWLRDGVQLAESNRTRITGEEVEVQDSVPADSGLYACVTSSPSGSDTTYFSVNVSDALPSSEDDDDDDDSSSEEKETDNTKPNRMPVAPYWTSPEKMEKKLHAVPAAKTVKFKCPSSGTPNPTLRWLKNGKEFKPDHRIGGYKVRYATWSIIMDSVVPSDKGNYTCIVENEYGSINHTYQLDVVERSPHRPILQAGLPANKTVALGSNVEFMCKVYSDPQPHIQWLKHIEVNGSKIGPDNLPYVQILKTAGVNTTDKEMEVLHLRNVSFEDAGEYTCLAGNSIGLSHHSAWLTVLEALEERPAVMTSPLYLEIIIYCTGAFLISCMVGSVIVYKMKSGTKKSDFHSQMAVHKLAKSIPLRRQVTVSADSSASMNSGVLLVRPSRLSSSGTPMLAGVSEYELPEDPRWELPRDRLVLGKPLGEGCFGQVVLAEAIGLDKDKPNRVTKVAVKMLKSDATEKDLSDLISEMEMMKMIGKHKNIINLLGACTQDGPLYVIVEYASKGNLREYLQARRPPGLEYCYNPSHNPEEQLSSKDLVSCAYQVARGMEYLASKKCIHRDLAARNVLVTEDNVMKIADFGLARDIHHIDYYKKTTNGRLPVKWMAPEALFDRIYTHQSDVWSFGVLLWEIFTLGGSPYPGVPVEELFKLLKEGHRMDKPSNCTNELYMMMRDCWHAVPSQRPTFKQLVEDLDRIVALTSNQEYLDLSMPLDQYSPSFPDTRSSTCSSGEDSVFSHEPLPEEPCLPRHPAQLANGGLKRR

Regarding `CC(C)OC(=O)Nc1cccc(Cl)c1`, the result in [1] was inactive.
As for `O=C1c2ccccc2C(=O)N1SC(Cl)(Cl)Cl`, in assay [2], the compound was called inactive.
For the compound `CC1(C)C(C=C(Cl)Cl)C1C(=O)OC(C#N)c1ccc(F)c(Oc2ccccc2)c1` (stereo not drawn), the outcome in assay [3], in assay [4] and in [5] was inactive.
In the case of `CCOCN(C(=O)CCl)c1c(C)cccc1CC`, the result in [6] was inactive.
On to `CCOC1Oc2ccc(OS(C)(=O)=O)cc2C1(C)C` (stereo not drawn), for which, in [3], the compound was classed as inactive.
`COP(=S)(OC)Oc1ccc([N+](=O)[O-])cc1`: the compound was classed as inactive in [4] and in assay [1].
Regarding `CCC(C)(NC(=O)c1cc(Cl)c(C)c(Cl)c1)C(=O)CCl` (stereo not drawn), the call in assay [7] was inactive.
Consider `CC[C@H](C)[C@H]1O[C@]2(C=C[C@@H]1C)C[C@@H]1C[C@@H](C/C=C(\C)[C@@H](O[C@H]3C[C@H](OC)[C@@H](O[C@H]4C[C@H](OC)[C@@H](O)[C@H](C)O4)[C@H](C)O3)[C@@H](C)/C=C/C=C3\CO[C@@H]4[C@H](O)C(C)=C[C@@H](C(=O)O1)[C@]34O)O2` (tested in a mixture with another compound), for which the AC50 in assay [8] was 2.74 µM (active). Further, the outcome in [9] and in assay [10] was inactive.
For the compound `O=C(O)CCCOc1ccc(Cl)cc1Cl`, the AC50 in assay [7] was 19 µM (active).
On to `CNC(=O)Oc1cccc(N=CN(C)C)c1`, for which the outcome in [1] was inactive.
On to `Oc1ccc(Cl)cc1Cc1ccccc1`, for which the concentration at half-maximal activity (AC50) in assay [11] is 25.2 µM (active) and 21.9 µM (active). Also, the compound was called inactive in assay [8], in [9], in assay [5], in assay [6], in assay [1] and in assay [12].
For the compound `O=S(=O)(O)C(F)(F)C(F)(F)C(F)(F)C(F)(F)C(F)(F)C(F)(F)C(F)(F)C(F)(F)F`, the compound was classed as inactive in [2], in assay [8] and in [4]. Besides, the half-maximal activity concentration (AC50) in [11] was 22 µM (active) and 39 µM (active); in [3] it was 18.6 µM (active) and 43.9 µM (active); in assay [13] it was 25 µM (active) and 17.4 µM (active); in assay [8], 35.6 µM (active); in assay [5] it was 15.8 µM (active); in assay [10], 39.7 µM (active) and 24.3 µM (active). The AC50 was 47 µM (active) in assay [14]; 17.4 µM (active) and 10.3 µM (active) in [15]; 39.3 µM (active) in [12]; 27.2 µM (active) and 25.9 µM (active) in assay [16]; 11.7 µM (active) in assay [17].
For `CCCN(CCOc1c(Cl)cc(Cl)cc1Cl)C(=O)n1ccnc1`, the call in assay [8] was inactive.
With `C[C@H]1[C@H](c2ccc(Cl)cc2)SC(=O)N1C(=O)NC1CCCCC1`, the result in assay [2] was inactive.
